In PubChem BioAssay (NCATS):
Values joined by “and” are separate entries in the source; they are usually repeats but may differ in a detail not shown here. Equal entries are not always repeated. Inconclusive results are not listed. More than one record can exist for a structure, and the calls need not agree. Active and inactive are the calls of the source. Unless noted, calls come from the whole dose curve; as a rule, active = well fitted curve in the direction sought with a large enough effect; inconclusive = small, poorly fitted or top-dose-only effect, or another doubt; inactive = no such curve, though single readings can be large; an effect the other way counts as inactive or inconclusive.

What was measured:
[1] = Cell Viability - BJ (AID 421; calls by dose curve;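 note: potency is the fitted concentration of half-maximal effect; cells exposed to compound for 40 hours at 37 °C before readout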); settings: BJ fibroblast viability, qHTS
How it was run: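 Normal human BJ foreskin fibroblasts, 1500/well in complete medium, treated 40 hr at 37 °C. Cellular ATP by CellTiter-Glo luminescence; normalized to DMSO and 100 uM tamoxifen, AC50 from Hill fit.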

[2] = Cell Viability - MRC5 (AID 434; calls by dose curve;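 note: potency is the fitted concentration of half-maximal effect; potency reflects cytotoxicity seen as loss of intracellular ATP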); settings: MRC5 lung fibroblast viability, qHTS
How it was run: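 MRC5 normal human lung fibroblasts, 1500 cells/well, exposed to compound for 40 hr at 37 C. Cellular ATP was read by CellTiter-Glo luminescence; data normalized to DMSO and 100 uM tamoxifen, with AC50 from Hill fits.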

[3] = Cell Viability - SK-N-SH (AID 435; calls by dose curve;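 note: potency is the fitted concentration of half-maximal effect; compound exposure lasted 40 h at 37 °C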); settings: SK-N-SH neuroblastoma cell viability qHTS
How it was run: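 Luminescent ATP signal served as the viability read-out after 40 hours of compound treatment of human neuroblastoma SK-N-SH cells. Concentration-response data, scaled between DMSO and 100 uM tamoxifen, gave AC50 values by standard Hill modeling.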

[4] = Cell Viability - N2a (AID 540); settings: N2a mouse neuroblastoma cell viability; activity change, negative = cytotoxicity: at 92.2 µM (top of the series); note: nearly all actives have a fitted effect of over 45% in size; note: potency is the fitted concentration of half-maximal effect;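 for activity change, negative = cytotoxicity: plate controls were DMSO alone for no effect and tamoxifen control for full effect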
How it was run: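 Mouse neuroblastoma N2a cells (1500/well) were preincubated 5 hr at 37 °C, then exposed to compounds for 40 hr at 37 °C in complete medium. Viability was read as intracellular ATP by CellTiter-Glo luminescence; AC50 from Hill fits.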

[5] = Cell Viability - Renal Proximal Tubule (AID 545); settings: renal proximal tubule cells viability, primary cells of rat origin; activity change, negative = cytotoxicity: at 91.7 µM (top of the series); note: nearly all actives have a fitted effect of over 40% in size; note: potency is the fitted concentration of half-maximal effect
How it was run: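 Luminescent ATP signal (CellTiter-Glo) served as the viability read-out after 40 hr compound exposure of freshly isolated rat proximal tubule cells at 37 °C. Concentration-dependent ATP loss was fitted with the Hill equation to give AC50.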

[6] = Cellular Toxicity (caspase-3) HepG2 (AID 654); settings: HepG2 caspase-3 activation, luminescence; series mostly up to 92.2 µM; note: potency is the fitted concentration of half-maximal effect;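 for caspase-3 activation: cells exposed to compound for 16 hours before reading; 0% = DMSO alone and 100% = caspase signal from 100 µM tamoxifen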
How it was run: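 HepG2 cells (1500/well) in complete medium were treated with compounds for 16 hr at 37 °C. Caspase-3/7 activity was then read as luminescence from peptide-aminoluciferin cleavage. AC50 came from Hill fits, normalized to DMSO and 100 uM tamoxifen.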

[7] = Cellular Toxicity (caspase-3) HUV-EC-C (AID 656); settings: HUV-EC-C cells, caspase-3 activation (apoptosis); series mostly up to 92.2 µM
How it was run: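 qHTS; HUV-EC-C, 1000 cells/well; 5 hr settle, 16 hr cmpd, 37°C; Caspase-Glo 3/7, 20 min RT; luminescence. Norm: DMSO = 0%, tamoxifen 100 uM = 100%. Hill-fit AC50.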

[8] = Cellular Toxicity (caspase-3) Mesangial (AID 660); settings: mesangial cells, normalized: DMSO 0%, 100 µM tamoxifen 100%; at 91.7 µM (top of the series);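 note: cells exposed to compound for 16 h before the caspase read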
How it was run: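 Human renal glomerular mesangial cells (1000/well) were treated with compounds for 16 h at 37 °C in complete medium, then caspase 3/7 activity was read by Caspase-Glo luminescence. Data were normalized to DMSO and 100 uM tamoxifen; AC50 from Hill fits.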

[9] = Cellular Toxicity (caspase-3) N2a (AID 665); settings: N2a cells, luminescence; Potency: caspase-3 activation; series mostly up to 92.2 µM;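 note: compound exposure lasted 16 h at 37 °C before readout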
How it was run: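 Mouse N2a neuroblastoma cells (1500/well) were treated with compounds for 16 h at 37 °C, then caspase-3/7 activity was read by Caspase-Glo luminescence after 1 h at room temperature. Data were normalized to DMSO and 10 uM staurosporine; AC50 from Hill fits.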

[10] = Cellular Toxicity (caspase-3) Renal Proximal Tubule (AID 667); settings: renal proximal tubule cells, primary cells freshly taken from rat, solvent-only wells 0%, staurosporine 100%; series mostly up to 91.7 µM;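 note: cells exposed to compound for 16 hours at 37 °C before detection; 0% = DMSO basal and 100% = 10 µM staurosporine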
How it was run: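 AC50 derived by standard Hill fit of concentration-response data, normalized between DMSO basal and 10 uM staurosporine as 100% stimulation. Cells: primary rat kidney proximal tubule, 16 h treatment at 37 °C.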

[11] = molecular target: Cytochrome P450 3A4 (Homo sapiens) (UniProt P08684); experiment: qHTS Assay for Inhibitors and Substrates of Cytochrome P450 3A4 (AID 884); settings: recombinant CYP3A4, Luciferin-PPXE luminescence; series mostly up to 57.1 µM; note: nearly all actives have a fitted effect of over 50% in size; note: potency is the fitted concentration of half-maximal effect; for activity change, negative = inhibition: % is set by controls: 0 for no effect and ±100 for the full control effect
Sequence of Cytochrome P450 3A4 (Homo sapiens) (P08684 whole entry, looked up): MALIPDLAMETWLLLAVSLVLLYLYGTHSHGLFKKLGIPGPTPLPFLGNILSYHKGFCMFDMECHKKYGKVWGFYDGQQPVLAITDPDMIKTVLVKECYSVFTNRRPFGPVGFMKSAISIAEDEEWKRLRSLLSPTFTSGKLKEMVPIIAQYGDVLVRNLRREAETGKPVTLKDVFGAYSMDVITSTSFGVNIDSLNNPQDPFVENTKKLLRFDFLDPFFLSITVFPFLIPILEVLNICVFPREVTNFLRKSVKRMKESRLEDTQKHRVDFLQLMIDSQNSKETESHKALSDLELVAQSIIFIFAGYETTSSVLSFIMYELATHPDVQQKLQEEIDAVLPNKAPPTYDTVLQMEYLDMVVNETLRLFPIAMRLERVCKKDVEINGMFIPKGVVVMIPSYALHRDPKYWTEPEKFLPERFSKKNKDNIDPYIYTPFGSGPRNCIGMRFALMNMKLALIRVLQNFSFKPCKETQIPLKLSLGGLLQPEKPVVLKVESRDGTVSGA
How it was run: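 20 nM human CYP3A4 with 25 uM Luciferin-PPXE (at KM) in 200 mM KPO4, preincubated 10 min with compound; NADPH regeneration started a 60 min RT reaction. Luciferin detected by luminescence, normalized to 57 uM ketoconazole as full inhibition.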

[12] = molecular target: Cytochrome P450 3A4 (Homo sapiens) (UniProt P08684); experiment: qHTS Assay for Activators of Cytochrome P450 3A4 (AID 885); settings: recombinant CYP3A4, Luciferin-PPXE luminescence, 60 min; series mostly up to 57.1 µM; note: nearly all actives have a fitted effect of over 65% in size
How it was run: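 Human CYP3A4 (20 nM) with Luciferin-PPXE at 25 uM (its KM) in 200 mM KPO4; 10 min compound preincubation, then NADPH regeneration and 60 min reaction at RT. Luciferin read by luminescence; normalized to 57 uM ketoconazole full inhibition.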

[13] = molecular target: Peroxisome proliferator-activated receptor alpha (Homo sapiens) (UniProt Q07869); experiment: qHTS assay for small molecule agonists of the peroxisome proliferator-activated receptor alpha (PPARalpha) signaling pathway (AID 651778); settings: PathHunter PPARalpha complementation, chemiluminescence, 6 h; max response: stronger effect = higher value; note: % of control where 0% means no effect
Sequence of Peroxisome proliferator-activated receptor alpha (Homo sapiens) (Q07869 whole entry, looked up, the tested form may be a part): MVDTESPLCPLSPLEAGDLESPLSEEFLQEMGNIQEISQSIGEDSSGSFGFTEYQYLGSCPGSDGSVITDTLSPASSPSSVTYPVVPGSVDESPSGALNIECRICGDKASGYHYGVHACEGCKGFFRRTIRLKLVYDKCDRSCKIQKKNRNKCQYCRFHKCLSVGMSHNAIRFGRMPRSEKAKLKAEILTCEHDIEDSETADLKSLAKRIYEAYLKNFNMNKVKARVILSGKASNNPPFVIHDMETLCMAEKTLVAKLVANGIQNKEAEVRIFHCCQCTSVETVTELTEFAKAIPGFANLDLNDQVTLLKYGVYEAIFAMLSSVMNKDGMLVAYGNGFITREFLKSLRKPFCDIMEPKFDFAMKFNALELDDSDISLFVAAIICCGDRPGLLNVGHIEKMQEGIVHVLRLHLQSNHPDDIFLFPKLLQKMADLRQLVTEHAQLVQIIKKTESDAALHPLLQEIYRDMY
How it was run: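 Enzyme-fragment complementation assay in which ligand-bound PPARalpha translocates and forms an active enzyme that generates chemiluminescence. Cells were plated overnight, exposed to compound for 6 hr at 37 C, and then given detection reagent for 60 min at room temperature.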

[14] = qHTS assay for cell viability of HEK293 cells (AID 743288); settings: ATP luminescence (CellTiter-Glo), 18 h; max response: stronger effect = lower value; note: nearly all actives have a fitted effect of over 50% in size; note: potency is the fitted concentration of half-maximal effect; for max response: % is set by controls: 0 for no effect and ±100 for the full control effect
How it was run: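 HEK293 parental, 2,000 cells/well; ≥5 h pre-incubation 37 C; pintool compound addition; 18 h, 37 C; CellTiter-Glo 30 min RT; luminescence read.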

[15] = qHTS assay for cell viability of the p53RE-bla HCT-116 cell line (AID 743292); settings: p53RE-bla HCT-116 viability, ATP luminescence, 16 h; series mostly up to 95 µM; note: nearly all actives have a fitted effect of over 55% in size; note: potency is the fitted concentration of half-maximal effect
How it was run: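 Compound-exposed HCT-116 (p53RE-bla) cells, 4,000 per well, were kept 16 h at 37 C following a 5 h preincubation. Cell number was estimated from total ATP by CellTiter-Glo luminescence read after 30 min at room temperature.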

[16] = Cell Viability - SH-SY5Y (AID 544); settings: SH-SY5Y neuroblastoma cell viability; viability change, negative = cytotoxic: at 92.2 µM (top of the series); note: nearly all actives have a fitted effect of over 55% in size; note: potency is the fitted concentration of half-maximal effect
How it was run: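 Human neuroblastoma SH-SY5Y cells (1500/well) in complete medium were exposed to compounds for 40 hr at 37 °C; intracellular ATP was then quantified by CellTiter-Glo luminescence after 20 min at room temperature. AC50 came from Hill-equation concentration-response fits.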

[17] = NFAT Signaling Pathway (AID 444; active = well fitted curve in either direction with a large enough effect, not every such curve was filed as active;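 note: carbachol stimulus at about its EC50 of 1 µM final; % is set by controls: 0 for no effect and ±100 for the full control effect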); settings: Jurkat NFAT-bla M1, carbachol, beta-lactamase ratio, 5 h
How it was run: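 Jurkat cells with NFAT-driven β-lactamase reporter and co-expressed M1 receptor, stimulated with carbachol (final 1 uM, ~EC50), compound titration, 5 h at 37 °C. CCF4 loaded 1 h at RT; 460/530 nm ratio gave %activity and AC50.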

[18] = Stat Signaling Pathway (AID 446; active = well fitted curve in either direction with a large enough effect, not every such curve was filed as active;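 note: ME-180 cervical cancer cells given 40 pM IL-6 alongside compound; SIE-controlled beta-lactamase reporter measured as 460/530 nm FRET emission ratio; % is set by controls: 0 for no effect and ±100 for the full control effect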); settings: ME-180 SIE beta-lactamase reporter, IL-6 stimulated, 5 h
How it was run: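 ME-180 cells carrying a SIE-driven beta-lactamase reporter are stimulated with 40 pM IL-6 for 5 h at 37C in the presence of compound. The 460/530 nm FRET substrate ratio is read after 2.5 h at RT. Data are normalised to 300 pM IL-6 and to 125 nM JAK inhibitor controls.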

[19] = molecular target: Glucocorticoid receptor (Homo sapiens) (UniProt P04150); experiment: GR-GFP Redistribution (AID 450;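 active = compounds whose dose series gives a full or clear partial fitted curve of increased nuclear translocation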; note: potency is the fitted concentration of half-maximal effect); settings: U2OS GR-GFP nuclear translocation, laser cytometry, 2 h; series mostly up to 20.6 µM
Sequence of Glucocorticoid receptor (Homo sapiens) (P04150 whole entry, looked up): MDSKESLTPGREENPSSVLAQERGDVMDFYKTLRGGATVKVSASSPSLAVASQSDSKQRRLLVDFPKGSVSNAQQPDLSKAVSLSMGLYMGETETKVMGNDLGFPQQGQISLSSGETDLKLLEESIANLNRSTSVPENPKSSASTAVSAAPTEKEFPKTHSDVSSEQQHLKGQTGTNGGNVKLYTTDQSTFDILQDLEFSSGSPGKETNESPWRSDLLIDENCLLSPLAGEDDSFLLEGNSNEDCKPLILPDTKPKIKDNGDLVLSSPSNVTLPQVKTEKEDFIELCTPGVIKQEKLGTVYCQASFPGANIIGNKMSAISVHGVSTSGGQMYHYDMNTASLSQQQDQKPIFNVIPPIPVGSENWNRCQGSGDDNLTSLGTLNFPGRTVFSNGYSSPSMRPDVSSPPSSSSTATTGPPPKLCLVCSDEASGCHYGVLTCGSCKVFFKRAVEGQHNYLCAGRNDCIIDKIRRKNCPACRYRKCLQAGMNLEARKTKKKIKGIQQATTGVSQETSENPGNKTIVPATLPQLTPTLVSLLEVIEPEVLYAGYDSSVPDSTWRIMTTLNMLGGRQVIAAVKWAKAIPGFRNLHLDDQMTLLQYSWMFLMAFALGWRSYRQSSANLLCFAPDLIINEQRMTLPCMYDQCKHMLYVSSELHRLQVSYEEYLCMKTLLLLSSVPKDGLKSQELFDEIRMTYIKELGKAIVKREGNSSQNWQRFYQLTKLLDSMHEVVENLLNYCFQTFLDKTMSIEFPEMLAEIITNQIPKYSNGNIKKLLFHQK

[20] = at 17.2 µM (top of the series) unless noted

O=C1OC2(c3cc(Br)c(O)c(Br)c3Oc3c2cc(Br)c(O)c3Br)c2c(Cl)c(Cl)c(Cl)c(Cl)c21
active: Potency [4] 3.98 µM | Potency [11] 20 µM | Potency [15] 39.8 µM
inactive: Potency [1] > 92 µM | Potency [2] > 92 µM | Potency [3] > 92 µM | Potency [5] | Potency [6] | Potency [7] | caspase-3 activation [8] -1.97% | Potency [9] | outcome [10] | Potency [12] | max response [13] 0.0759% | max response [14] -29.6%

O=C1OC(O)C(C(Cl)Cl)=C1Cl (stereo unspecified)
inactive: Potency [6] | Potency [7] | outcome [10] | Potency [11] | max response [13] -7.18% | max response [14] -27.5%
active: Potency [1] 41.2 µM | Potency [3] 30.2 µM | activity change, negative = cytotoxicity [4] -101% | Potency [16] 15.8 µM | Potency [5] 31.6 µM

COc1cc2c(c(OC)c1OC)-c1ccc(OC)c(=O)cc1[C@H](NC(C)=O)CC2
inactive: activity change, negative = inhibition ([17]; at 17.2 µM (top of the series)) -4.77% | activity change, negative = inhibition ([17]; at 38 µM (top of the series)) 3.11% | activity, negative = inhibition ([18]; at 17.2 µM (top of the series)) 4.59% | activity, negative = inhibition ([18]; at 38 µM (top of the series)) -18.3%

CCCc1[nH]nc2c1C(c1cccc(OC)c1)C(C#N)=C(N)O2 (stereo unspecified)
inactive: activity change, negative = inhibition [17, 20] 1.34% | activity, negative = inhibition [18, 20] -24.8% | Potency [19] > 20.6 µM

ClC1=C(Cl)C(Cl)(Cl)C(Cl)=C1Cl
25.1 µM (active) and inactive: Potency [15]
inactive: Potency [1] > 92 µM | Potency [2] > 92 µM | Potency [3] > 92 µM | Potency [16] | Potency [5] | Potency [7] | caspase-3 activation [8] 0.653% | Potency [9] | outcome [10] | Potency [11] | max response [13] -0.568% and 0.283% | max response [14] -13.8%
active: Potency [6] 10 µM | Potency [14] 11.2 µM

Cc1ccc(-n2ncc3c(NCc4ccc5c(c4)OCO5)ncnc32)c(C)c1
inactive: activity change, negative = inhibition [17, 20] 8.44% | activity, negative = inhibition [18, 20] -19.8% | Potency [19] > 20.6 µM

COC(=O)COc1ccc(Oc2nc(SC)nc(N(C)C)n2)nn1
inactive: activity change, negative = inhibition [17, 20] 4.35% | activity, negative = inhibition [18, 20] -4.81% | Potency [19] > 20.6 µM

C/C=C1\C(=O)C[C@H]2[C@@H]3CCC4=CC(=O)CC[C@]4(C)[C@H]3CC[C@]12C
active: activity change, negative = cytotoxicity [4] -114% | viability change, negative = cytotoxic [16] -80.2%
inactive: Potency [1] > 92 µM | Potency [2] > 92 µM | Potency [6] | Potency [7] | caspase-3 activation [8] 1.02% | Potency [9] | outcome [10] | Potency [11] | max response [13] -3.35% | Potency [15]
